According to the supplement of paper PMC10849652:
Of roughly 7,900 targets only a part is listed; those with a hit were picked by preference. About 0.6% of all pairs of compound and target were hits.

How the values were obtained:
Assay in all cases: log2 fold change, soluble protein after heating vs DMSO (PISA); higher = thermal stabilisation; K562 cells, 10 uM, 30 min; active = over 0.2 and 3.5 SD of the protein, either way, in both replicates (recomputed)
[1] = compound: CC1=C(C=C(C=C1)NC(=O)C2=CC(=CC=C2)C(C)(C)C#N)NC3=CC4=C(C=C3)N=CN(C4=O)C
Summary of the method: (§1)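 Quantification of soluble protein used TMTpro 16plex LC-MS/MS, with channel sums equalised. Samples were the supernatant after 21,000xg for 90 min of pooled aliquots from K562 cells (2×10^6 cells/mL) treated with 10 μM compound for 30 min, heated for 3 min over 48°C-58°C, and extracted in PBS with 0.5% NP-40 at 4°C. Values, from duplicates, describe thermal stability against control samples on a log2 fold-change scale.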

[2] = compound: CC1=C(C=C(C=C1)NC(=O)C2=CC(=CC=C2)N(C)C)NC(=O)C3=CC=C(C=C3)O
Summary of the method: as §1

[3] = compound: CC1=CC=C(C=C1)SC2=C3C=C(SC3=CN=C2)C(=O)N
Summary of the method: as §1

[4] = compound: CC1=NC(=CC=C1)C2=C(N=C(N2)C(C)(C)C)C3=CC4=NC=CN=C4C=C3
Summary of the method: as §1

Nexturastat A = compound: CCCCN(Cc1ccc(C(=O)NO)cc1)C(=O)Nc1ccccc1 [Nexturastat A]
Summary of the method: as §1

vemurafenib = compound: CCCS(=O)(=O)Nc1ccc(F)c(C(=O)c2c[nH]c3ncc(-c4ccc(Cl)cc4)cc23)c1F [vemurafenib]
Summary of the method: as §1

[5] = compound: CCCS(=O)(=O)Nc1ccc(F)c(C(=O)c2c[nH]c3ncc(Cl)cc23)c1F
Summary of the method: as §1

[6] = compound: CCCc1cc(C)[nH]c(=O)c1CNC(=O)c1cc(-c2ccnc(N3CCN(C)CC3)c2)cc2c1cnn2C(C)C
Summary of the method: as §1

givinostat = compound: CCN(CC)Cc1ccc2cc(COC(=O)Nc3ccc(C(=O)NO)cc3)ccc2c1 [givinostat]
Summary of the method: as §1

barasertib = compound: CCN(CCCOc1ccc2c(Nc3cc(CC(=O)Nc4cccc(F)c4)[nH]n3)ncnc2c1)CCOP(=O)(O)O [barasertib]
Summary of the method: as §1

[7] = compound: CC[C@@H]1C(=O)N(C)c2cnc(Nc3ccc(C(=O)NC4CCN(C)CC4)cc3OC)nc2N1C1CCCC1
Summary of the method: as §1

volasertib = compound: CC[C@@H]1C(=O)N(C)c2cnc(Nc3ccc(C(=O)N[C@H]4CC[C@H](N5CCN(CC6CC6)CC5)CC4)cc3OC)nc2N1C(C)C [volasertib]
Summary of the method: as §1

[8] = compound: CC[C@H](C)N1C=C(C2=C(C=C(C=C21)C3=CN=C(C=C3)N4CCNCC4)C(=O)NCC5=C(C=C(NC5=O)C)C)C
Summary of the method: as §1

epoxomicin = compound: CC[C@H](C)[C@@H](C(=O)N[C@@H]([C@@H](C)O)C(=O)N[C@@H](CC(C)C)C(=O)[C@]1(CO1)C)NC(=O)[C@H]([C@@H](C)CC)N(C)C(=O)C [epoxomicin]
Summary of the method: as §1

[9] = compound: CCn1c(C(=O)N(C2CC2)C2CC2)cc2c3c(ncn3C)c(Nc3cc(C)n(C)n3)nc21
Summary of the method: as §1

[10] = compound: CCn1cc(-c2ccnc3[nH]c(-c4cccc(CN(C)C)c4)cc23)c(-c2ccc(NC(=O)N(C)C)cc2)n1
Summary of the method: as §1

[11] = compound: CN(C)CC(=O)Nc1ccc2[nH]c(=O)c3ccccc3c2c1
Summary of the method: as §1

rosiglitazone = compound: CN(CCOC1=CC=C(C=C1)C[C@H]2C(=O)NC(=O)S2)C3=CC=CC=N3 (racemic) [rosiglitazone]
Summary of the method: as §1

[12] = compound: CN1C2=C(C3=C1C(=O)N(N=C3)CC4=CC(=CC=C4)N)SC(=C2)S(=O)C
Summary of the method: as §1

[13] = compound: CN1CCC(CNc2ccc3ncc(-c4cccc(OC(F)(F)F)c4)n3n2)CC1
Summary of the method: as §1

Measured: log2 fold change

DDB1 (UniProt Q16531)
inactive: [1] -0.012 | [2] 0.011 | [3] 0.006 | [4] 0 | Nexturastat A -0.036 | vemurafenib -0.012 | [5] -0.003 | [6] -0.027 | givinostat 0 | barasertib -0.01 | [7] 0.045 | volasertib 0.036 | [8] -0.032 | epoxomicin -0.024 | [9] 0.021 | [10] 0.009 | [11] -0.005 | rosiglitazone -0.01 | [12] -0.028 | [13] 0

EDC4 (UniProt Q6P2E9)
active: volasertib -0.47
inactive: [1] 0.004 | [2] -0.048 | [3] -0.022 | [4] -0.035 | Nexturastat A 0.022 | vemurafenib 0.035 | [5] 0.03 | [6] 0.029 | givinostat 0.031 | barasertib 0.057 | [7] -0.126 | [8] 0.042 | epoxomicin 0 | [9] -0.009 | [10] 0.039 | [11] -0.006 | rosiglitazone 0.014 | [12] 0.07 | [13] -0.084

DNAJC19 (UniProt Q96DA6)
Sequence of UniProt Q96DA6 (Q96DA6 whole entry, looked up): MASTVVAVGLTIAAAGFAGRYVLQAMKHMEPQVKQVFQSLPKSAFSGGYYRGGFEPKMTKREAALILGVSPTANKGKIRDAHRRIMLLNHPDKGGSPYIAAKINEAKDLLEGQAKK
inactive: [1] -0.02 | [2] 0.001 | [3] 0.043 | [4] 0.069 | Nexturastat A -0.121 | vemurafenib 0.003 | [5] 0.035 | [6] -0.013 | givinostat 0.005 | barasertib 0.007 | [7] -0.094 | volasertib -0.042 | [8] -0.014 | epoxomicin -0.015 | [9] 0.04 | [10] -0.022 | [11] 0.002 | rosiglitazone -0.01 | [12] -0.05 | [13] -0.148

FADS1, A0A0A0MR51
inactive: [1] 0.09 | [2] -0.019 | [3] 0.008 | [4] 0.069 | Nexturastat A -0.006 | vemurafenib -0.002 | [5] 0.021 | [6] -0.034 | barasertib 0.031 | [7] 0.022 | volasertib -0.148 | [8] 0.036 | epoxomicin 0.024 | [9] 0.002 | [10] -0.002 | [11] -0.007 | rosiglitazone 0.017 | [12] -0.119 | [13] -0.041
active: givinostat -0.274

CYFIP1 (UniProt Q7L576)
Sequence of UniProt Q7L576 (Q7L576 whole entry, looked up): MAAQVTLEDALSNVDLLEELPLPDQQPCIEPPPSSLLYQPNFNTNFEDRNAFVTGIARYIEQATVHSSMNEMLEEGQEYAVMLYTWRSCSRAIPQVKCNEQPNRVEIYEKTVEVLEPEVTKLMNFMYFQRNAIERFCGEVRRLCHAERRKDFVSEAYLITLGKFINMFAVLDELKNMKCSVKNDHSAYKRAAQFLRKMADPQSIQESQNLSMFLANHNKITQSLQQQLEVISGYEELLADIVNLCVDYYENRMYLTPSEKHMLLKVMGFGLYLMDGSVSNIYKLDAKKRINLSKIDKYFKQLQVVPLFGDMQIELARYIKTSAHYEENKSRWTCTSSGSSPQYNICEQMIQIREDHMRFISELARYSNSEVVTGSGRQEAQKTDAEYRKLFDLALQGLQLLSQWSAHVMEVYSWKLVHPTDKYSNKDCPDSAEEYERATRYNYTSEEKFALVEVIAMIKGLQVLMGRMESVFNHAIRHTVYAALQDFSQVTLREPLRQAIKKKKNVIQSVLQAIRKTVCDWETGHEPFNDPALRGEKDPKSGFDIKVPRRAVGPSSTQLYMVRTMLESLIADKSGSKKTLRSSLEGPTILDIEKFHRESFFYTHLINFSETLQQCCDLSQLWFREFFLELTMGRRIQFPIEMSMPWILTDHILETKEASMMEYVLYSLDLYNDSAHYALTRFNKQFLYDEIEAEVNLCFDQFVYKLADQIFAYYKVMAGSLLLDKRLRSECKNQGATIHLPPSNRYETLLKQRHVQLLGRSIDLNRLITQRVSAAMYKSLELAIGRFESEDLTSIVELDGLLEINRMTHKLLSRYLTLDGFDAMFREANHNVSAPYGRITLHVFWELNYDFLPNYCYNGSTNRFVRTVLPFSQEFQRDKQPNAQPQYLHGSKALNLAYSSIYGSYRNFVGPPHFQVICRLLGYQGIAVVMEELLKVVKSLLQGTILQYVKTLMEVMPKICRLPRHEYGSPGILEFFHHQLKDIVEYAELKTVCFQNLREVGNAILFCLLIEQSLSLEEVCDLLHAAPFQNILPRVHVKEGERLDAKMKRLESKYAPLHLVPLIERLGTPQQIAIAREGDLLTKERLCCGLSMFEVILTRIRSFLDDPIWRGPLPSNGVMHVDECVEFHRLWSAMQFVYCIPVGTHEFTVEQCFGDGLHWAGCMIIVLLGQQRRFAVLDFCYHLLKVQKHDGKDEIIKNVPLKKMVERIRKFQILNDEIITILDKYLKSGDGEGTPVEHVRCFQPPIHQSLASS
active: volasertib -0.233
inactive: [1] 0.012 | [2] 0.005 | [3] 0.017 | [4] 0.035 | Nexturastat A -0.043 | vemurafenib 0.026 | [5] 0.019 | [6] 0.006 | givinostat -0.005 | barasertib 0.038 | [7] -0.011 | [8] 0.046 | epoxomicin 0.02 | [9] -0.008 | [10] 0.011 | [11] 0.024 | rosiglitazone 0.045 | [12] 0.001 | [13] -0.034

ERLIN1 (UniProt O75477)
inactive: [1] 0.011 | [2] -0.018 | [3] 0.028 | [4] -0.01 | Nexturastat A 0.031 | vemurafenib -0.02 | [5] 0.014 | [6] 0.065 | givinostat 0.014 | barasertib 0.028 | [7] -0.01 | volasertib -0.025 | [8] 0.07 | epoxomicin 0.018 | [9] 0.01 | [10] 0.057 | [11] 0.003 | rosiglitazone 0.016 | [12] 0.095 | [13] 0.116

EXOC4 (UniProt Q96A65)
Sequence of UniProt Q96A65 (Q96A65 whole entry, looked up): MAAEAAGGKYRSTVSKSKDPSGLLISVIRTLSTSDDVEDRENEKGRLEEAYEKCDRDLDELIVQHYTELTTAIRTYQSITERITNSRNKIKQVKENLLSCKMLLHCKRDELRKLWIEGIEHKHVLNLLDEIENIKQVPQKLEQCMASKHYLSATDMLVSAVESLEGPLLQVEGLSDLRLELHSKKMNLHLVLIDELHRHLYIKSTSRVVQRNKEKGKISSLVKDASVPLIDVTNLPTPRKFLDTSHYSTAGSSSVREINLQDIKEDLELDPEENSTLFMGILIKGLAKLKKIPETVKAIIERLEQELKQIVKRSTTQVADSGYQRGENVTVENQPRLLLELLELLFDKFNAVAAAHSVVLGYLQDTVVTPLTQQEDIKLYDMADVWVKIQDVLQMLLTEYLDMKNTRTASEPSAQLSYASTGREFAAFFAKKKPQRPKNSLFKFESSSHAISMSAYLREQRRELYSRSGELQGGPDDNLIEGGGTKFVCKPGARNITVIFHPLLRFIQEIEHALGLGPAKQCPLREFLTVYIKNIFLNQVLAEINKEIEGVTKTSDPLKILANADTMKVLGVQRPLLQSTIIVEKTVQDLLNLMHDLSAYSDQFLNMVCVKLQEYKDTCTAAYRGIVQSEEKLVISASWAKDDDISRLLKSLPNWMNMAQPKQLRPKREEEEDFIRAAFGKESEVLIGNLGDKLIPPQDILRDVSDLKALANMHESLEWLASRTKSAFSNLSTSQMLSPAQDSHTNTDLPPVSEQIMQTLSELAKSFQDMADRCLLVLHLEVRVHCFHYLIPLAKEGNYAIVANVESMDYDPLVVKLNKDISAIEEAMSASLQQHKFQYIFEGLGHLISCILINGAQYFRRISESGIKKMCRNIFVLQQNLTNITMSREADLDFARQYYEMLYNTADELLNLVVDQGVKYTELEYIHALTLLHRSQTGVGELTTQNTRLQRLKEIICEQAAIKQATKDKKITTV
active: volasertib -0.606
inactive: [1] -0.021 | [2] 0.029 | [3] 0.021 | [4] 0.001 | Nexturastat A 0.209 | vemurafenib -0.003 | [5] 0.098 | [6] 0.01 | givinostat 0.133 | barasertib 0.139 | [7] -0.145 | [8] 0.095 | epoxomicin 0.005 | [9] -0.129 | [10] 0.021 | [11] 0.061 | rosiglitazone 0.021 | [12] 0.103 | [13] -0.243

EPHX2 (UniProt P34913)
inactive: [1] 0.112 | [2] 0.129 | [3] 0.031 | [4] -0.017 | Nexturastat A 0.193 | vemurafenib -0.012 | [5] -0.025 | [6] -0.075 | givinostat -0.014 | barasertib -0.029 | [7] 0.098 | volasertib 0.117 | [8] -0.019 | epoxomicin -0.012 | [9] -0.002 | [10] -0.032 | [11] -0.015 | rosiglitazone 0.033 | [12] 0.066 | [13] 0.091

ELOVL1 (UniProt Q9BW60)
active: [13] -0.691
inactive: [1] -0.035 | [2] -0.065 | [3] 0.064 | [4] 0.044 | Nexturastat A 0.03 | vemurafenib -0.032 | [5] 0.116 | [6] -0.063 | givinostat 0.067 | barasertib 0.028 | [7] -0.217 | volasertib -0.127 | [8] -0.011 | epoxomicin 0.003 | [9] -0.044 | [10] 0.032 | [11] 0.116 | rosiglitazone 0.002 | [12] -0.068

ECPAS (UniProt Q5VYK3)
Sequence of UniProt Q5VYK3 (Q5VYK3 whole entry, looked up): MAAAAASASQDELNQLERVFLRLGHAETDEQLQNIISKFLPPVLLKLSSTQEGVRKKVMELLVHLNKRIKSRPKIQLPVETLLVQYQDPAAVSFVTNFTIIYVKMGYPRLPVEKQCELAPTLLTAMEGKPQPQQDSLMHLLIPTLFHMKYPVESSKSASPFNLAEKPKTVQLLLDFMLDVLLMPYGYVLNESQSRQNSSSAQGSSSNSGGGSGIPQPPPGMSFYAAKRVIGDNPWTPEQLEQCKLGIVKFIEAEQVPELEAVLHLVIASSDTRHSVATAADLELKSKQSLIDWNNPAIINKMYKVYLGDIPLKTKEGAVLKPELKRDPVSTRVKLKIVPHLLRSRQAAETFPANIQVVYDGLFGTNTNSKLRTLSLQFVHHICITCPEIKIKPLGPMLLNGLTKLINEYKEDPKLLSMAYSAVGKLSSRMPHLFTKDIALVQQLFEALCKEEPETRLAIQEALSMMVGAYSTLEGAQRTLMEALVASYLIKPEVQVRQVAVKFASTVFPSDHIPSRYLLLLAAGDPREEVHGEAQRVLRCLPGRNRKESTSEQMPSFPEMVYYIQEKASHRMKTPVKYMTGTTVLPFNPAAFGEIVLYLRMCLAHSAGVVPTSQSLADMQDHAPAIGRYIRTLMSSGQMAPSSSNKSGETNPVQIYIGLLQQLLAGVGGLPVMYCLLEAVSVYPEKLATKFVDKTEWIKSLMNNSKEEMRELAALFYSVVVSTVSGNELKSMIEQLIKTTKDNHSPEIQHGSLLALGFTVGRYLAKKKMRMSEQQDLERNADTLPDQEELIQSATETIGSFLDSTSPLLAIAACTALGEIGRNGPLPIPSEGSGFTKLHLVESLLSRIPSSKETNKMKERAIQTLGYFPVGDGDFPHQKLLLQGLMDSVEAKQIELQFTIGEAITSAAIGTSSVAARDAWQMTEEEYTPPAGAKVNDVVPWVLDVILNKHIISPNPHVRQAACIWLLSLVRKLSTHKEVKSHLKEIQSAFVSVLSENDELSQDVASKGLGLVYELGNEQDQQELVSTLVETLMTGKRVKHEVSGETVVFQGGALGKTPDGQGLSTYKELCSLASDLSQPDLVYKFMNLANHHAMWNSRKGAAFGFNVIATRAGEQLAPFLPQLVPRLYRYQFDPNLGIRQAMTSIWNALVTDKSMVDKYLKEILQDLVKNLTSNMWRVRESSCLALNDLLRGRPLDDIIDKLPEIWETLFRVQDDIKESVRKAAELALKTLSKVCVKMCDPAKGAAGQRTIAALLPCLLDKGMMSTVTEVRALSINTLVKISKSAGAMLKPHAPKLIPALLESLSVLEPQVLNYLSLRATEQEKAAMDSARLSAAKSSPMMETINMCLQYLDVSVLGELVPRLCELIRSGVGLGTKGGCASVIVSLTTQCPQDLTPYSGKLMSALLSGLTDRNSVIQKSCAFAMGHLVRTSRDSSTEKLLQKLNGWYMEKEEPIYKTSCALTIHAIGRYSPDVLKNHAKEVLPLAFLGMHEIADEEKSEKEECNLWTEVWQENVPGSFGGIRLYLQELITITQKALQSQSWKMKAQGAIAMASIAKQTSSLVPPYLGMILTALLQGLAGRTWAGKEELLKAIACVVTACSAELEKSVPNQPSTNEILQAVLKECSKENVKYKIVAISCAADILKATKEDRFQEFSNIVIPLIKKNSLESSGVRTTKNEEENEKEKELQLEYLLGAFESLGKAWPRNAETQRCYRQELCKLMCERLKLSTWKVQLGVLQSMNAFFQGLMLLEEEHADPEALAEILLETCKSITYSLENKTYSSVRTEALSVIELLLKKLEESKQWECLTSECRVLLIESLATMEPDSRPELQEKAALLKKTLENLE
active: volasertib -0.602 | epoxomicin 0.614
inactive: [1] 0.008 | [2] -0.06 | [3] 0.016 | [4] 0.02 | Nexturastat A 0.049 | vemurafenib 0.084 | [5] 0.059 | [6] 0.051 | givinostat 0.118 | barasertib 0.037 | [7] -0.188 | [8] 0.093 | [9] -0.097 | [10] -0.029 | [11] 0.079 | rosiglitazone 0.041 | [12] 0.026 | [13] -0.143

FAM83D (UniProt Q9H4H8)
inactive: [1] 0.008 | [2] -0.029 | [3] 0.028 | [4] 0.018 | Nexturastat A 0.102 | vemurafenib 0.041 | [5] 0.097 | [6] 0.016 | givinostat 0.103 | barasertib 0.128 | [7] -0.097 | volasertib -0.139 | [8] 0 | epoxomicin -0.082 | [9] -0.074 | [10] -0.115 | [11] 0.085 | rosiglitazone 0.081 | [12] 0.006 | [13] 0.042

DAG1 (UniProt Q14118)
inactive: [1] -0.053 | [2] -0.019 | [3] -0.013 | [4] 0.001 | Nexturastat A -0.005 | vemurafenib 0.005 | [5] -0.06 | [6] -0.028 | givinostat 0.019 | barasertib 0.011 | [7] 0.149 | volasertib 0.048 | [8] -0.008 | epoxomicin 0.023 | [9] -0.039 | [10] -0.044 | [11] 0.012 | rosiglitazone -0.007 | [12] -0.075
active: [13] 0.243

FAM177A1 isoform 2 (UniProt Q8N128)
Sequence of UniProt Q8N128 (Q8N128 whole entry, looked up): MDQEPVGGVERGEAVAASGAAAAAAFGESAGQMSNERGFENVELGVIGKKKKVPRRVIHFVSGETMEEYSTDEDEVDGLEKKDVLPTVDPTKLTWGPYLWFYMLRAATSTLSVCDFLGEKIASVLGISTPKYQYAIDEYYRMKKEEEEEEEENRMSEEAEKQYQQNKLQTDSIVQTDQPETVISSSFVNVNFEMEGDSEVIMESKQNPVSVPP
active: [13] -0.259
inactive: [1] -0.071 | [2] 0.152 | [3] 0.101 | [4] 0.039 | Nexturastat A -0.064 | vemurafenib -0.061 | [5] 0.014 | [6] -0.02 | givinostat -0.045 | barasertib 0.037 | [7] -0.039 | volasertib -0.108 | [8] 0.006 | epoxomicin 0.045 | [9] -0.001 | [10] 0.045 | [11] -0.012 | rosiglitazone 0.012 | [12] -0.023

EBNA1BP2 (UniProt Q99848)
Sequence of UniProt Q99848 (Q99848 whole entry, looked up): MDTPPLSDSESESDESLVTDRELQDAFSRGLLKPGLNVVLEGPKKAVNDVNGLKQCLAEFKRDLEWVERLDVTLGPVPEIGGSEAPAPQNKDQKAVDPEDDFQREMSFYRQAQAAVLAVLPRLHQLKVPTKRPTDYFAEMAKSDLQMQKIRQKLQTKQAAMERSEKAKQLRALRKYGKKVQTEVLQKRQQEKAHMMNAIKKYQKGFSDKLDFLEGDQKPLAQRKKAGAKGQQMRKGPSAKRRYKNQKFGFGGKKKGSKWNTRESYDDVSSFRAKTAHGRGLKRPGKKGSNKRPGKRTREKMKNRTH
inactive: [1] -0.014 | [2] -0.033 | [3] -0.07 | [4] -0.153 | Nexturastat A 0.438 | vemurafenib -0.042 | [5] 0.004 | [6] 0.113 | givinostat 0.174 | barasertib -0.187 | [7] 0.167 | volasertib 0.351 | [8] 0.021 | epoxomicin -0.343 | [9] -0.059 | [10] 0.132 | [11] -0.106 | rosiglitazone -0.25 | [12] 0.379 | [13] 0.197

DTNBP1 (UniProt Q96EV8)
Sequence of UniProt Q96EV8 (Q96EV8 whole entry, looked up): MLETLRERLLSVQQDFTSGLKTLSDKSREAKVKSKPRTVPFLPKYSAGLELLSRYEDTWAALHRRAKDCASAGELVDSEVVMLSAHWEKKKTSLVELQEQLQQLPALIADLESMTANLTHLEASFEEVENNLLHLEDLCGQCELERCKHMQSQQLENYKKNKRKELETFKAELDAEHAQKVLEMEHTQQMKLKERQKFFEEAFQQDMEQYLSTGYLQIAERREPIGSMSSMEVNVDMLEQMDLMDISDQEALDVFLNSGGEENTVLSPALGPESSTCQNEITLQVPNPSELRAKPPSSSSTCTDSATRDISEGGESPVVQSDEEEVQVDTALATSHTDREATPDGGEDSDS
inactive: [1] -0.078 | [2] 0.006 | [3] 0.001 | [4] 0.055 | Nexturastat A -0.022 | vemurafenib 0.021 | [5] 0.017 | [6] -0.026 | givinostat -0.014 | barasertib 0.01 | [7] -0.017 | volasertib 0.009 | [8] -0.002 | epoxomicin 0.048 | [9] 0.026 | [10] -0.086 | [11] -0.009 | rosiglitazone 0.016 | [12] -0.028 | [13] 0.01

DCAF10 (UniProt Q5QP82)
inactive: [1] -0.024 | [2] 0.121 | [3] -0.015 | [4] -0.009 | Nexturastat A 0.012 | vemurafenib -0.044 | [5] 0.002 | [6] -0.121 | givinostat -0.094 | barasertib -0.006 | [7] -0.003 | volasertib 0.029 | [8] -0.038 | epoxomicin -0.102 | [9] -0.049 | [10] -0.018 | [11] -0.043 | rosiglitazone -0.015 | [12] -0.026 | [13] 0.022
